# Measured values: PubChem BioAssay AID463173 (ICCB-Longwood Screening Facility, Harvard Medical School, 2010)
# The campaign covered roughly 52,000 compounds. About 4,300 (8.3%) were called active. Shown is part of a subset that was picked to be rich in actives. Unmarked numbers belong to inactive results. No stated cut-off is given here; in the data, active means survival mostly below about 52% (no sharp cut-off); inactive means mostly above about 56%.
# Tested on: DeltatarO mutant
# Test: growth inhibition of S. aureus wild type versus tarO mutant, primary screen, teichoic acid synthesis inhibitors, RN4220, OD600 (AID 463173)
# Conditions: OD600, 18 h, stronger effect = lower value, screened at 18.75 µg/mL (by protocol)
row,SMILES,survival
1,O=C(CCCCn1c(=O)c2ccccc2n(Cc2ccc(F)cc2Cl)c1=O)NCCc1ccc(Cl)cc1,72%
2,CCCC(=O)C1=C(c2cccc(OC)c2)N(C(=O)CCC)n2c(C)nnc2S1,85%
3,Cc1ccc(CNC(=O)CCCCn2c(=O)c3ccccc3n(Cc3ccc(Cl)cc3)c2=O)cc1,105%
4,CCOC(=O)Cc1c(C)nc2c(-c3ccc(OC)c(OC)c3)c(C)nn2c1C,82%
5,CCc1ccc(NC(=O)C(=O)NCC(c2cccnc2)N2CCOCC2)cc1 (stereo not given),89%
6,CCOC(=O)c1ccc(NC(=O)Cc2ccc(-n3c(CC)nc4cccnc43)cc2)cc1,68%
7,O=S(=O)(NCC(c1cccs1)S(=O)(=O)c1ccccc1)c1ccc(F)cc1 (stereo not given),46% (active)
8,O=S(=O)(Nc1ccc(O)cc1)c1cccs1,83%
9,Fc1ccccc1N1CCN(c2c3c(nc4nncn24)CCC3)CC1,81%
10,CNC(=O)c1cc(Nc2nnc(-c3ccc(O)cc3)c3ccccc23)ccc1OC,170%
11,O=C(NCc1cccnc1)C(=O)NCC(c1cccnc1)N1CCN(c2ccc(F)cc2)CC1 (stereo not given),70%
12,Cc1ccccc1C(=O)n1nc(-c2ccco2)nc1NCc1ccc(Cl)cc1,80%
13,Cc1cccc(CCNC(=O)CCc2c(C)nc3c(c(C)nn3-c3ccccc3)c2C)c1,48% (active)
14,N#CN=C(N)CSc1nc(-c2ccccc2)cc(-c2ccccc2)c1C#N,56%
15,N#Cc1ccc2c(c1)nc1c3cccc4cccc(c(=O)n21)c43,72%
16,CCOC(=O)c1ccccc1NC(=O)c1sc2ccccc2c1Cl,36% (active)
17,CCOc1ccc(CNC(=O)Nc2ccc3c(c2)N(C)C(=O)c2ccccc2S3)cc1,75%
18,CN1CCc2nc3sc(C(=O)Nc4cccc(C#N)c4)c(N)c3cc2C1,54% (active)
19,CCc1cccc(CC)c1NC(=O)Cc1csc(C)n1,42% (active)
20,N#CC(C#N)=Cc1ccc(-c2cccc(C(F)(F)F)c2)o1,114%

row,SMILES,survival
1,Cc1nn(-c2ccccc2)c(-n2cccc2)c1C(=O)NCc1ccccc1Cl,2% (active)
2,Cc1cccc(CCNC(=O)c2ccc3c(c2)nc2n3CCCCC2)c1,77%
3,Cc1ccc(Cc2c(C)nc3nc(SCC(=O)NC4CCC(C)CC4)nn3c2C)cc1 (stereo not given),131%
4,COc1ccc(OC)c(NC(=O)c2cc(C3CC3)nc3c2c(C)nn3-c2ccc(C)cc2)c1,64%
5,O=C(CSc1nc2c([nH]c3ccccc32)c(=O)n1-c1ccc(F)cc1)NCc1ccco1,81%
6,COc1ccc(/C=C(\NC(=O)c2ccccc2)C(=O)NC2CCCCC2)cc1,86%
7,CCCn1c2ccccc2c2cnn(CC(=O)NCc3cc(OC)ccc3OC)c(=O)c21,122%
8,COC(=O)Cn1c(SCCOc2ccccc2Cl)nc2ccccc21,42% (active)
9,CCOC(=O)c1ccc(N2CCN(c3ccc(F)cc3)CC2)c(NC(=O)Nc2cccc(OC)c2)c1,70%
10,N#Cc1nc(COc2cccc(Cl)c2)oc1NCCc1ccccc1,39% (active)
11,Cc1ccc(-c2nc3sc(CCNS(=O)(=O)c4cc(F)ccc4F)c(C)n3n2)cc1,-2% (active)
12,CCOc1ccc(CCNC(=O)c2cc3c(-c4ccccc4F)nn(C)c3s2)cc1OCC,67%
13,CCCCCOc1ccccc1CN1C(=O)C(=O)c2cc(C)ccc21,151%
14,CCc1ccc(CNC(=O)c2ccc3nc(SCc4ccc(F)cc4)n(C)c3c2)cc1,94%
15,COc1ccc(NC(=O)c2oc3ccccc3c2NC(=O)C2CCCCC2)c(OC)c1,74%
16,Cc1ccc(NC(=O)c2oc3ccc(S(=O)(=O)N4CCCCC4)cc3c2C)c(C)c1,79%
17,Cc1cc(C(=O)NCc2ccc(C(=O)O)o2)c(C)o1,58% (active)
18,CCOc1ccc(CCNC(=O)Cn2nnc(-c3ccc(OC)c(OC)c3)n2)cc1OCC,65%
19,COc1ccc2c(c1)c1c(c(=O)n(Cc3ccccc3)c(=O)n1CC(=O)Nc1c(C)cccc1C)n2C,72%
20,Cc1cccc(-c2nc3nc(C)cc(N4CCN(c5ccccc5)CC4)n3n2)c1,60%

row,SMILES,survival
1,CCOc1cc(C2c3c(oc4ccccc4c3=O)C(=O)N2c2ccccn2)ccc1O (stereo not given),109%
2,Cc1ccc(C(=O)O)cc1Nc1nc2ccccc2n2nnnc12,82%
3,Cc1ccccc1CN1c2ccccc2-c2nc(SCC(=O)Nc3cc(F)ccc3F)ncc2S1(=O)=O,89%
4,O=C(CC(c1ccccc1)c1ccccc1)N1CCN(c2ccccn2)CC1,72%
5,COc1ccc(CCNc2nc(-c3ccccc3OC)cc(C(F)(F)F)n2)cc1OC,-8% (active)
6,O=C(O)CCCN1CCCC1=O,81%
7,CCc1ccc(CN2CCC(C(=O)N(C)CCc3ccc(OC)c(OC)c3)CC2)cc1,81%
8,Cc1ccc(-c2nc3cc(Cl)ccc3o2)cc1NC(=O)c1cc([N+](=O)[O-])ccc1N1CCOCC1,57%
9,COC(=O)c1cc2sc(Cl)cc2n1CC(=O)Nc1cc(OC)cc(OC)c1,84%
10,COc1ccc(OCC(=O)Nc2nnc(S(=O)(=O)N3CCc4ccccc43)s2)cc1,70%
11,CCCCn1cc(S(=O)(=O)c2ccccc2)c(=O)c2cc(F)c(N3CCC(C)CC3)cc21,68%
12,Cc1cc(C(F)(F)F)n2nc(C)cc2n1,68%
13,CCCCN(CCCNC(=O)CN1N=C(c2ccc(C)cc2)CCC1=O)c1ccccc1,92%
14,COc1ccc(CNC(=O)CCCn2nc(C)c3c(C)n(-c4ccc(C)cc4)nc3c2=O)cc1OC,74%
15,CCOC(=O)c1c(C)[nH]c(C)c1S(=O)(=O)N1CCC(C(=O)NCc2ccc(C)cc2)CC1,72%
16,COc1ccc(S(=O)(=O)NCCSc2nnnn2-c2ccccc2)cc1OC,127%
17,CCOc1cc(/C=C(\C#N)C(=O)Nc2ccc(C)cc2)ccc1OCc1cc(=O)n2nc(CC)sc2n1,68%
18,Cc1cn2c(=O)cc(COC(=O)c3ccc(NC(=O)c4ccc(C(C)(C)C)cc4)cc3)nc2s1,20% (active)
19,CCOC(=O)c1ccc(NS(=O)(=O)c2ccc3c(c2)OCCO3)cc1,74%
20,CCCCOC(=O)c1ccc(NC(=O)CSc2nc3c(c(=O)[nH]2)CCC3)cc1,55%
